Assay in all cases: NCI-60 one-dose screen, 48 h (100 = growth as untreated, 0 = no growth, -100 = all killed)
Common to all, as to conditions: 10 µM unless noted

The test system of assay [1] is NCI-H23 lung.
Assay [2] deals with NCI-H226 lung.
For assay [3], the system named is NCI-H322M lung.
Assay [4] concerns HOP-62 NSCLC.
Assay [5] concerns NCI-H460 lung.
Assay [6] concerns HOP-92 NSCLC.
Assay [7] concerns NCI-H522 lung.
Assay [8] deals with A549/ATCC NSCLC.
The test system of assay [9] is 786-0 renal.
The test system of assay [10] is COLO 205 colon.

This is part of a sample that, as a whole, favours compounds with a hit. Of some 83,000 tested, about 20% had one in any assay.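 The test compound was applied at a single concentration to cells in 96-well plates for 48 hours, and percent growth was recorded.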 Values without a mark were called inactive. Calls of active or inactive are those of the source. How the source made its calls: active means growth percent below 10; inactive means the rest.

On to `S=C(c1ccc2c(c1)OCO2)N1CCN(c2cccc(Cl)c2)CC1`, for which the growth in assay [1] was 35%; in assay [2], 34.2%; in assay [3], 57.3%; in assay [4], 37.5%; in assay [5], 6.73% (active); in assay [6], 63.9%. In addition, the growth in assay [7] was 2.22% (active); in assay [8], 35.9%; in assay [9], 37.8%; in assay [10] it was 25.4%.

Turning to `O=C(CI)NC(=O)NC(=O)NCc1ccccc1`, the growth in assay [1] was 32.6%; in assay [2], -43.6% (active); in assay [3], 86.4%; in assay [4], 85.9%; in [5] it was 102%; in assay [6], -17.4% (active). Also, the growth in assay [7] is -82% (active); in assay [8] it was 92.9%; in [9], 23.9%; in assay [10] it was -41.4% (active).

For `COc1cc(Cl)c(C)cc1NC(=O)c1cc2ccccc2cc1O`, the growth in assay [1] was 2% (active); in [2], 13.3%; in [3], 9.8% (active); in assay [4] it was 26.5%; in assay [5], 6.83% (active); in [6] it was -15.4% (active). Besides, the growth in assay [7] is -11.5% (active); in [8], 10%; in assay [9] it was 14.1%; in assay [10], 86.9%.

With `O=C1/C(=C2\SC(=S)N(C3CC3)C2=O)SC(=S)N1C1CC1`, the growth in [1] is 96.7%; in assay [2], 95.5%; in assay [3] it was 95.6%; in [4] it was 99.3%; in assay [5], 103%; in assay [6], 98.9%. The growth is 91.9% in [7], 98.1% in [8], 98.6% in [9] and 117% in assay [10].

For the molecule `Cc1nn(-c2ccccc2)c(N)c1N=C1NC(=O)/C(=C/c2ccc(Br)cc2)S1`, the growth was 75.8% in assay [1]; 78.4% in [2]; 83.5% in assay [3]; 59.6% in assay [4]; 93.1% in assay [5]; 65.6% in assay [6]. In addition, the growth is 85.4% in assay [7], 74.3% in assay [8], 94.6% in assay [9] and 101% in assay [10].

`CC1=CCC(OC(=O)C(C)(C)CC(O)(C(C)O)C(O)C2(C)C=CC(Cc3ccc(C(C)C)cc3)(C(C)C)CC2)(C(C)C)CC1` (stereo not given): the growth is 95.6% in assay [1]; 92.3% in assay [2]; 93.7% in assay [3]; 99.2% in assay [4]; 103% in assay [5]; 84.9% in assay [6]. Besides, the growth in [7] is 91.2%; in assay [8], 98.5%; in assay [9], 99.9%; in assay [10], 103%.

On to `COc1ccc(/C=C2\CN(C(=O)C(Cl)Cl)C/C(=C\c3ccc(OC)cc3)C2=O)cc1`, for which the growth is -36.9% (active) in assay [1]; 61.3% in assay [2]; 4.8% (active) in assay [3]; 40.5% in [4]; -34.5% (active) in assay [5]; -3.88% (active) in assay [6]. Also, the growth in [7] is 14.9%; in assay [8] it was 4.79% (active); in assay [9] it was -48.4% (active); in [10], -34.2% (active).

`O=C(/C=C/c1cccc(Cl)c1Cl)Nc1ncc(Cc2ccccc2Cl)s1`: the growth was 79.2% in [1]; 67.7% in assay [2]; 78.5% in assay [3]; 42.4% in assay [4]; 33.9% in assay [5]; 61.6% in assay [6]. The growth was 17.5% in [7], 58.2% in assay [8], 68.7% in [9] and 45.4% in [10].

`COc1cc(-c2nc3c(ncc4ccc(=O)n(-c5ccccc5)c43)s2)cc(OC)c1OC`: the growth in [1] was 80.5%; in assay [2] it was 63.3%; in assay [3], 73.6%; in assay [4], 88.6%; in [5] it was 84.3%; in assay [6], 19.1%. Further, the growth in assay [7] is 64.8%; in assay [8], 86.3%; in [9], 46.7%; in assay [10] it was 79.2%.

For `CN(C)CCN1C(=O)c2cccc3c(/C=C/CN4C(=O)c5cccc6cccc(c56)C4=O)ccc(c23)C1=O`, the growth is 93.8% in assay [1]; 98.7% in [2]; 84.3% in assay [3]; 88.9% in assay [4]; 93.7% in assay [5]; 94.2% in assay [6]. In addition, the growth is 101% in assay [7], 85.3% in assay [8], -84.5% (active) in assay [9] and 82.1% in assay [10].

For the molecule `CC1(C)CC[C@]2(C(=O)N[C@H](CO)Cc3ccccc3)CC[C@]3(C)C(=CC[C@@H]4[C@@]5(C)CCCNC(C)(C)[C@@H]5CC[C@]43C)[C@@H]2C1`, the growth is 104% in assay [1]; 91.1% in assay [2]; 95.3% in assay [3]; 89% in assay [4]; 78.3% in assay [5]; 26.4% in assay [6]. The growth was 96.8% in [7], 89.8% in [8], 65.5% in assay [9] and 77.8% in assay [10].

For `CC(=O)OC(c1ccccc1)C1CCOC1=O` (stereo not given), the growth is 93.8% in [1]; 93.6% in assay [2]; 106% in [3]; 99.2% in assay [4]; 109% in assay [5]; 93.2% in assay [6]. In addition, the growth in assay [7] was 78.1%; in [8], 99%; in [9], 94.8%; in assay [10] it was 170%.

In the case of `C#CCO[C@H]1CC(CC#C)(CC#C)C(=O)[C@@H]2[C@H]1[C@H]1C[C@@H]3[C@@]4(C)CCC[C@@](C)(C(=O)OC)[C@@H]4CC[C@@]23C=C1C(C)C`, the growth is 73.2% in assay [1]; 88.3% in assay [2]; 104% in assay [3]; 98.7% in [4]; 97.8% in [5]; 13.6% in [6]. For the same molecule, the growth was -77% (active) in [7], 89.4% in assay [8], 41.4% in assay [9] and 86.8% in [10].
